# The supplement of paper PMC6607015
# Counter-ions that a name gives are not always drawn.
# What was measured:
# Conditions in all cases: compound concentration in added solution (µM; 5 µl added to 20 µl cells): 10; 18 h
# A431 [1] = experiment: LBPA endosome anti-LBPA integrated intensity (sum per cell), Z-score; higher = more LBPA staining
# Procedure, shortened: (§1)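 In duplicate 384-well imaging plates, 3,500 HeLa MZ or A431 cells in 20 µl per well were seeded onto 5 µl of 10 µM compound solution. The cells were incubated for 18 h, fixed in 4% PFA and stained with 6C4 anti-LBPA antibody, filipin, propidium iodide and CellTracker green before four 20× images were acquired per well. Values are AcuityXpress-normalised Z-scores of per-cell integrated LBPA or filipin intensity, obtained by MetaXpress segmentation over the whole cell or in LBPA endosomes.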
# HeLa MZ [2] = experiment: as above
# Procedure, shortened: as §1
# A431 [3] = experiment: whole-cell filipin (free cholesterol) integrated intensity, Z-score; higher = more cholesterol staining
# Procedure, shortened: as §1
# HeLa MZ [4] = experiment: as above
# Procedure, shortened: as §1
# A431 [5] = experiment: filipin (cholesterol) integrated intensity within LBPA endosomes, Z-score; higher = more cholesterol in LBPA endosomes
# Procedure, shortened: as §1
# HeLa MZ [6] = experiment: as above
# Procedure, shortened: as §1
Compound,LBPA endosome anti-LBPA integrated intensity (z-score) (A431 [1]),LBPA endosome anti-LBPA integrated intensity (z-score) (HeLa MZ [2]),whole-cell filipin (z-score) (A431 [3]),whole-cell filipin (z-score) (HeLa MZ [4]),filipin (z-score) (A431 [5]),filipin (z-score) (HeLa MZ [6])
CC(=O)Oc1ccccc1C(=O)Oc1ccccc1C(=O)O [Acetylsalicylsalicylic acid],-0.367,-0.319,-0.583,-0.226,-0.456,-0.52
O=C(O)c1cc(/N=N/c2ccc(S(=O)(=O)Nc3ccccn3)cc2)ccc1O [Sulfasalazine],-0.338,0.849,0.0767,1.46,-0.515,-0.277
CCC1(c2ccccc2)NC(=O)N(C)C1=O (stereo unspecified) [Mephenytoin],-0.412,-0.524,-0.0979,-0.325,-0.496,-0.516
O=c1[nH]c(=O)n([C@H]2C[C@H](O)[C@@H](CO)O2)cc1I [Idoxuridine],-0.506,0.506,-0.368,0.357,-0.479,-0.063
NCCCCCC(=O)O [Aminocaproic acid],-0.515,-0.605,-0.556,-0.716,-0.511,-0.479
C#CCN(C)CCCOc1ccc(Cl)cc1Cl [Clorgyline hydrochloride],-0.292,0.155,-1.09,-0.252,-0.435,-0.359
CCN1CCC[C@H]1CNC(=O)c1c(O)c(Cl)cc(Cl)c1OC [Raclopride],-0.484,-0.235,-0.93,-0.588,-0.489,-0.47
NC(=O)OCC(O)COc1ccc(Cl)cc1 (stereo unspecified) [Chlorphensin carbamate],-0.6,-2.23,-1.05,-0.894,-0.514,-0.697
Nc1ccn([C@H]2CC[C@@H](CO)O2)c(=O)n1 [Zalcitabine],-0.426,-0.556,0.221,0.402,-0.388,-0.459
CCN(CC)CCOC(=O)c1ccc(N)cc1 [Procaine hydrochloride],-0.324,0.381,-1.04,-0.86,-0.492,-0.418
CC(N/C(=N\C#N)Nc1ccncc1)C(C)(C)C (stereo unspecified) [Pinacidil],-0.477,-0.897,-0.717,-0.503,-0.45,-0.559
COC(c1ccccc1)(c1ccccc1)[C@H](Oc1nc(C)cc(C)n1)C(=O)O [Ambrisentan],-0.48,-0.16,-0.0813,1.12,-0.393,-0.359
C=C(CC)C(=O)c1ccc(OCC(=O)O)c(Cl)c1Cl [Ethacrynic acid],-0.359,-0.213,-0.0585,0.416,-0.423,-0.312
COc1ccc(C(=O)c2ccccc2)c(O)c1 [Oxybenzone],-0.5,-0.722,-0.24,0.387,-0.525,-0.452
CCCC(CCC)C(=O)O [Valproic acid],-0.476,1.11,0.263,2.69,-0.401,-0.484
CCC(=O)O[C@]1(C(=O)SCF)[C@H](C)C[C@H]2[C@@H]3C[C@H](F)C4=CC(=O)C=C[C@]4(C)[C@@]3(F)[C@@H](O)C[C@@]21C [Fluticasone propionate],-0.0811,0.00943,0.193,-0.0272,-0.0798,-0.437
CCN(CC)CCOC(=O)C(Cc1cccc2ccccc12)CC1CCCO1 (stereo unspecified) [Nafronyl oxalate],1.69,2.05,1.62,0.888,1.25,1.15
C[C@@H]1CN(c2c(F)c(N)c3c(=O)c(C(=O)O)cn(C4CC4)c3c2F)C[C@H](C)N1 [Sparfloxacin],-0.202,0.876,0.309,0.295,-0.322,-0.143
O=C(NCCO[N+](=O)[O-])c1cccnc1 [Nicorandil],-0.51,-0.536,-0.699,-0.868,-0.497,-0.545
CC(=O)CCCCn1c(=O)c2c(ncn2C)n(C)c1=O [Pentoxifylline],-0.527,-0.115,-0.786,-0.278,-0.513,-0.514
CCCCNc1ccc(C(=O)OCCN(C)C)cc1 [Tetraca? hydrochloride],-0.207,0.761,-0.403,-0.308,-0.238,0.182
COc1cc(NC(C)CCCN)c2ncccc2c1 (stereo unspecified) [Primaquine diphosphate],-0.0886,0.528,-0.291,-0.377,-0.187,0.116
CCCc1cc(C(N)=S)ccn1 [Prothionamide],-0.257,0.224,0.0431,-0.0396,-0.301,-0.377
CNC(=O)c1c(I)c(C(=O)NCC(=O)Nc2c(I)c(C(=O)O)c(I)c(C(=O)NCCO)c2I)c(I)c(N(C)C(C)=O)c1I [Ioxaglic acid],-0.421,-0.394,-0.282,-0.455,-0.384,-0.571
CO[C@H]1/C=C/O[C@@]2(C)Oc3c(C)c(O)c4c(O)c(c(/C=N/N5CCN(C6CCCC6)CC5)c(O)c4c3C2=O)NC(=O)/C(C)=C\C=C\[C@H](C)[C@H](O)[C@@H](C)[C@@H](O)[C@@H](C)[C@H](OC(C)=O)[C@@H]1C [Rifapentine],-0.344,-0.538,-0.546,-0.401,-0.461,-0.486
CC(C)(C)NC(=O)[C@H]1CC[C@H]2[C@@H]3CC[C@H]4NC(=O)C=C[C@]4(C)[C@H]3CC[C@]12C [Finasteride],-0.353,-0.576,0.536,0.274,-0.256,-0.306
